Screening data from PubChem.
MCF10A rereplic: induces DNA re-replication in MCF 10a normal breast cells. MCF 10A DNA re-replication, Hoechst nuclear intensity, 48 h. Potency, µM (series often up to 46.1 µM), without a hit: at the top dose activity, positive = re-replication, actives largely listed as activators. 350,000 tested, 2.9% active; also: % of control where 0% means no effect; nearly all actives have a fitted effect of over 50% in size
KB-3-1 cytotox: KB-3-1 parental cell cytotoxicity. KB-3-1 viability, CellTiter-Glo ATP luminescence, 72 h. Potency, µM (titrated, usually from 46.1 µM), most hits filed as cytotoxic. 400,000 tested, 1.4% active. AID 1347075; also: % is scaled to controls: 0 for no effect and ±100 for the full control effect; nearly all actives have a fitted effect of over 60% in size
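Viability of parental KB-3-1 cells, measured by CellTiter-Glo luminescence, followed a 72 h incubation at 37 °C with pinned compounds in phenol-red-free DMEM containing 10% FBS.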
PINK1 expr mod: modulators of PINK1 expression | 410,000 tested, 0.2% active | Potency, µM (series often up to 76.6 µM), without a hit: at the top dose activation (PINK1 increase), most hits filed as activators | PINK1 immunofluorescence, high-content cytometry, 24 h | AID 624263; active = well fitted activation curve with a large enough effect; inconclusive = small, poorly fitted or top-dose-only effect; cell line not stated here; also: % of control where 0% means no effect; nearly all actives have a fitted effect of over 65% in size
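PINK1 protein level read as immunofluorescence by microplate cytometer in a fixed, stained stable cell line after 24 h exposure to five compound concentrations, with CCCP as control.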
SW480 rerep: induces DNA re-replication in SW480 colon adenocarcinoma cells | SW480 DNA re-replication, Hoechst DNA content imaging, 48 h | Potency, µM (titrated, usually from 46.1 µM), for the others: top-dose re-replication activation, hits mostly activators | 340,000 tested, 1.8% active; also: % of control where 0% means no effect; nearly all actives have a fitted effect of over 55% in size
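Readout is total intensity of Hoechst-stained nuclei, excited at 405 nm and collected at 500-530 nm. Compound treatment lasted 48 hr at 37 C in 5% CO2 before staining.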
KB-V1 cytotox: kills drug-selected multidrug resistant KB-V1 cells; KB-V1 MDR cells viability, CellTiter-Glo, 72 h; 400,000 tested, 3.4% active; Potency, µM (doses to about 46.1 µM), usual class: cytotoxic; also: % is scaled to controls: 0 for no effect and ±100 for the full control effect; nearly all actives have a fitted effect of over 60% in size
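KB-V1 MDR subline cells in DMEM (phenol-red free, 10% FBS) exposed to compounds in qHTS concentration series for 72 h at 37 degrees C. Viability read by CellTiter-Glo luminescence; concentration-effect curves fitted after normalization and correction.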
* hit, by the source's call; i = inactive; ? = inconclusive; nt = not tested or not shown; [ ] = remark or other dose. The list is not random: actives were taken first. Their share in the collection is about 6.7%. Unless noted, calls follow the shape of the dose curve; as a rule, active = well fitted curve in the direction sought with a large enough effect; inconclusive = small, poorly fitted or top-dose-only effect, or another doubt; inactive = no such curve, though single readings can be large; an effect the other way counts as inactive or inconclusive. Potency is read from the fitted curve at half-maximal effect.

SMILES | MCF10A rereplic | KB-3-1 cytotox | PINK1 expr mod | SW480 rerep | KB-V1 cytotox
CC(C)(Oc1ccc(Cl)cc1)C(=O)N(Cc1ccccc1)c1ccccn1 | 8% | i | 25% | ? | 15µM*
COc1ccc(NC(=O)N2CC[C@@]3(CCCN(C(=O)c4cccc(F)c4)C3)C2)cc1 | nt | nt | 0% | nt | nt
CCc1c(C)nc2cc(-c3ccc(OC)c(OC)c3)nn2c1NCC1CC1 | 21µM* | ? | 3% | -1% | 5.2µM*
COc1ccc(C2C(O)C(c3c[nH]c4ccccc34)=NN2C(=O)CCl)cc1 (configuration not stated) | 4.6µM* | ? | 2% | 1.3µM* | 15µM*
CCCC(CNC(C)=O)(C1=CCCCC1)c1ccccc1 (configuration not stated) | nt | i | 3% | nt | ?
COc1cc2sc(-c3ccccc3OC)c(-c3ccc(O)cc3)c2cc1OC | -12% | i | 17% | ? | i
O=C(CSc1ncnc2nc[nH]c12)N1CCOCC1 | 8.2µM* | i | 0%[38.3 µM] | 18µM* | i
Cc1cc2ccccc2c[n+]1C1CCCCC1 | nt | 4.6µM* | nt | nt | i
Cc1ccccc1/C=N/NC(=O)Cc1ccc(Cl)cc1 | ? | i | 9% | -9% | i
O=C(NCc1ccc(Cl)c(Cl)c1)c1cc(C2CCCCN2C(=O)CCc2ccccc2)on1 (configuration not stated) | nt | i | 1% | nt | i
